# Experimental data published in PubChem BioAssay AID463173 (ICCB-Longwood Screening Facility, Harvard Medical School, 2010).
# The campaign covered roughly 52,000 compounds. About 4,300 (8.3%) were called active. This excerpt belongs to a sample that is enriched for actives. Unmarked numbers belong to inactive results. Rule as the data show it: active = survival mostly below about 52% (no sharp cut-off); inactive = mostly above about 56%.
# Test system: DeltatarO mutant
# Assay: S. aureus survival, RN4220 and DeltatarO strains – OD600, teichoic acid synthesis inhibitors, primary screen (AID 463173)
# Details: S. aureus RN4220 wild type/DeltatarO growth, OD600, 18 h, active compounds read low, screened at 18.75 µg/mL (by protocol)
row,Compound,survival
1,COc1ccc(-c2noc(CC(=O)N(C)c3ccccc3F)n2)cc1,87%
2,Cn1c(=O)oc2cc(S(=O)(=O)N3CCC(C(=O)N4CCN(c5ccc(Cl)cc5)CC4)CC3)ccc21,56%
3,O=C(CNS(=O)(=O)c1cccs1)N1CCN(c2cccc(C(F)(F)F)c2)CC1,83%
4,O=C(NCc1cccc(F)c1)c1ccc(NC(=O)c2nsc3ccccc23)cc1,-2% (active)
5,CCc1ccccc1N(C)C(=O)c1cn(CC(C)C)c(=O)c2cc(OC)c(OC)cc12,73%
6,CCOC(=O)c1oc2ccc(S(=O)(=O)n3nc(-c4cc(OC)cc(OC)c4)cc3N)cc2c1C,111%
7,Cc1ccc(-n2nnnc2SCC(=O)NCCc2ccccc2)cc1C,42% (active)
8,OCCN(CCO)CC(O)Cn1c2ccc(Br)cc2c2cc(Br)ccc21 (centres undefined),2% (active)
9,CCOc1ccc(CN2C(=O)c3ccccc3C2C(=O)NCCc2ccc(OC)c(OC)c2)cc1 (centres undefined),88%
10,CCCCN(C)C(=O)C1CCCN(c2ncnc3onc(-c4ccc(F)cc4)c23)C1 (centres undefined),77%
11,COc1ccc(Cc2nnc(C(=O)NCCCN3CCN(c4ccccc4F)CC3)o2)cc1OC,78%
12,COc1ccc(C(=O)CSc2nc3cc(C(=O)NC4CCCC4)ccc3c(=O)n2CC2CCCO2)cc1 (centres undefined),95%
13,COc1ccc2nc(NC(=O)c3nc(S(=O)(=O)Cc4ccc(C)cc4)ncc3Cl)sc2c1,82%
14,Cc1ccc(Cl)cc1NC(=O)c1ccc2nc(CCc3ccccc3)oc2c1,69%
15,COC(=O)c1c(NC(=O)/C(C#N)=C/c2ccccc2)sc2c1C(C(=O)OC)CC2 (centres undefined),58%
16,COc1ccc(C(=O)N2CC(=O)Nc3ccc(Br)cc3C2c2ccc(F)cc2)cc1OC (centres undefined),48%
17,CCOc1ccc(NC(=O)Cn2cc(C(=O)c3ccc(C)c(C)c3)c(=O)c3cc(OC)c(OC)cc32)cc1,95%
18,Fc1ccc(NCc2ccccc2-c2nnc(-c3ccccc3Cl)o2)cc1,88%
19,O=C(O)CCN1CCCC1,78%
20,CCCCCNC(=O)c1cc2c(=O)n3ccccc3nc2n1C,54%
21,CC(=O)c1cccc(NC(=O)C2CCN(c3ncnc4c3nc3n4CCCCC3)CC2)c1,84%

row,Compound,survival
1,COc1ccc(Cn2nnc3c(=O)[nH]c(C4CCN(C(=O)c5ccc(C)cc5)CC4)nc32)cc1OC,24% (active)
2,O=C(NCCc1ccc(Cl)cc1)c1ccc2c(c1)N(Cc1ccc(Cl)cc1)C(=O)CS2,50%
3,Cc1ccc(NC(=O)C2CCN(C(=O)c3cnn(-c4ccccc4)c3-n3cccc3)CC2)cc1,93%
4,COc1ccccc1CCNC(=O)CCn1c(=O)c2cccn2c2ccc(F)cc21,44% (active)
5,CCOc1ccc(NC(=O)c2cc(S(=O)(=O)N3CCC(C)CC3)cn2C)cc1,112%
6,Cc1c(NC(=O)c2cccc3c(Cl)cccc23)cccc1-c1nc2ccccc2o1,63%
7,O=C(Nc1c2c(nn1-c1ccc(Cl)cc1)CS(=O)(=O)C2)c1cccc(Cl)c1,71%
8,CC(=O)c1cc2c(cc1N/C(=N/S(=O)(=O)c1ccc(C)cc1)c1ccccc1)OCO2,74%
9,CCc1ccc(-n2nc(C)c3c(C(=O)N4CCN(c5ccccc5)CC4)cc(C)nc32)cc1,94%
10,Cc1cc(=O)[nH]c2nnc(SCc3ccc(C(F)(F)F)cc3)n12,74%
11,COC(=O)c1ccc(-n2c(/C=C\c3cccc(Br)c3)nc3ccccc3c2=O)cc1,70%
12,O=c1[nH]c2ccc(N=Cc3ccc(F)cc3)cc2[nH]1,73%
13,O=C1CC(c2nc(-c3ccccc3)no2)CN1c1ccc2c(c1)OCCO2 (centres undefined),93%
14,COc1cc(CN(C(=O)c2ccc(C)cc2)c2ccccn2)cc(OC)c1OC,78%
15,CN1C(=O)SC(N(CC(N)=O)c2ccccc2)C1=O (centres undefined),61%
16,CCc1ccc(CNC(=O)C2CCN(C(=O)c3ccc(-n4c(C)cc5ccccc54)s3)CC2)cc1,70%
17,Cc1ccc2oc(-c3ccc(Cl)c(NC(=O)c4cc5ccccc5o4)c3)nc2c1,39% (active)
18,CC1CCCCN1CCCNC(=O)c1ccc2c(c1)sc1nc(-c3ccc(F)cc3)cn12 (centres undefined),29% (active)
19,CCOc1ccc(Nc2cc(C(=O)NCc3ccccc3Cl)c3ccccc3n2)cc1,86%
20,CCN1CCN(CCCNC(=O)c2cc3c(=O)n(C)c4ccccc4c3s2)CC1,79%
21,COc1cccc(C2C(C(=O)Nc3cccnc3)=C(C)Nc3nc(SCc4ccccc4)nn32)c1 (centres undefined),81%

row,Compound,survival
1,COc1ccc(Cl)cc1NC(=O)c1cc(S(=O)(=O)NC2CCCCCC2)ccc1F,71%
2,CCOc1ccccc1NC(=O)c1c(C)cc(C)nc1SCC(=O)c1cccc(OC)c1,40% (active)
3,Cc1ccc(NC(=O)Cn2nc(C(F)(F)F)c3c2CCCC3)cc1,120%
4,Cc1ccc(Cl)cc1NC(=O)c1oc2ccc(S(=O)(=O)N3CCCCCC3)cc2c1C,93%
5,Cc1c(-c2cccc(NC(=O)C(C)(C)C)c2)nc2ncccn12,79%
6,CC(=O)Nc1nonc1-c1nnc(SCC(=O)Nc2cc(C)ccc2C)n1-c1ccccc1,104%
7,O=C(COCc1cc(-c2ccc3c(c2)OCO3)on1)Nc1cc(Cl)ccc1O,60%
8,CCc1ccc(CNC(=O)C2COc3ccccc3C2)cc1 (centres undefined),81%
9,Clc1ccccc1N1CCN(c2ncnc3c2c(-c2ccccc2)cn3-c2ccccc2)CC1,80%
10,O=C(NCCC1=CCCCC1)c1ccc2c(c1)ncn2-c1cccc(Cl)c1,98%
11,CC(=O)c1ccc(NC(=O)c2nc(-c3ccc(C)cc3)n3c2CCCCC3)cc1,58%
12,O=C(Cn1ncc2c3ccccc3n(Cc3ccc(F)cc3)c2c1=O)NCCC1=CCCCC1,85%
13,Cc1ccc(Cl)c2c1N[C@@H](c1ccc(C(=O)O)cc1)[C@H]1CC=C[C@@H]21,-10% (active)
14,COc1ccc(C)cc1NC(=O)c1cc(S(=O)(=O)N2CCC(C)CC2)ccc1F,98%
15,CC1CCN(c2nc3c(-c4cccc(Br)c4)nnn3c3ccccc23)CC1,104%
16,Cc1cc(F)ccc1NC(=O)CCS(=O)(=O)c1ccc2c(c1)CC(C)N2C(=O)C1CC1 (centres undefined),81%
17,CCS(=O)(=O)N1CCc2cc(C(=O)Nc3cccc(Cl)c3C)ccc21,86%
18,COc1ccc(C(=O)NNc2ncnc3c2cnn3-c2ccc(C)cc2C)cc1,0% (active)
19,Cc1c(Cl)cccc1NC(=O)CCn1c(=O)c2cccn2c2ccccc21,49%
20,O=C(Nc1ccc(C(=O)OCc2cc(=O)n3c4c(sc3n2)CCCC4)cc1)c1ccc(F)cc1,101%
21,O=C(NCc1ccc(F)cc1)c1cc(-c2ccc(Cl)cc2)n[nH]1,85%

row,Compound,survival
1,CCCCOC(=O)/C(C#N)=C/c1ccc(-c2ccc(Br)cc2)o1,68%
2,COc1ccc(S(=O)(=O)N2CCC(Oc3ccc(-n4cnnn4)cc3)CC2)cc1OC,77%
3,Cc1c(Cl)cccc1-c1ccc(/C=C(\C#N)c2nc3ccccc3[nH]2)o1,13% (active)
4,CCCN(CCC)CCCNC(=O)c1sc2nc3n(c(=O)c2c1C)CCC3,79%
5,COc1ccc(NC(=O)CSc2oc(-c3ccc(F)cc3)nc2S(=O)(=O)c2ccc(C)cc2)c(OC)c1,61%
6,CCOC(=O)c1ccc(-c2ccc(/C=C(\C#N)c3nc4ccc(C)cc4[nH]3)o2)cc1,32% (active)
7,COc1cc(OC)c(NC(=O)NCCn2nnc3cc(S(=O)(=O)N(C)C)ccc32)cc1Cl,88%
8,COc1ccc(-c2cc(C(F)(F)F)nc(SCC(=O)N(C)Cc3ccccc3)n2)cc1OC,33% (active)
9,CC(=O)Nc1c(C)nn(-c2ccccc2)c1N1CCC(C(=O)NCc2ccc(Cl)cc2)CC1,72%
10,COc1ccc(-c2cc(C(F)(F)F)nc(SCC(=O)N3CCCCC3)n2)cc1,74%
11,COc1ccc(Nc2nc(Nc3ccc(OC)cc3OC)nc(N3CCOCC3)n2)c(OC)c1,14% (active)
12,COC(=O)Nc1ccc(S(=O)(=O)N2CCCCC2)cc1,107%
13,O=C(Nc1ccccc1C(F)(F)F)c1ccncc1,91%
14,O=C(Cc1ccccc1F)N1CCC(c2nc3c(nnn3Cc3ccc(F)cc3)c(=O)[nH]2)CC1,72%
15,CCOCCc1nn2c(=O)cc(COC(=O)c3ccccc3NC(=O)CC(C)C)nc2s1,89%
16,O=C(CSc1nc2cc(C(=O)NC3CCCC3)ccc2c(=O)n1CC1CCCO1)c1ccc(F)cc1 (centres undefined),96%
17,COc1c(Cl)cc(Cl)cc1CNCCSc1nnnn1C,74%
18,Cc1cccc(NC(=O)c2oc3ccccc3c2NC(=O)c2cc(=O)c3cc(Cl)ccc3o2)c1,43% (active)
19,CCn1cc(S(=O)(=O)c2ccccc2)c(=O)c2cc(F)c(N3CCCC3)cc21,107%
20,COc1cccc(CNC(=O)Cn2c(=O)n3nc(-c4cccc(C)c4)nc3c3ccccc32)c1,93%
21,COc1ccccc1Nc1nc(C)nc(N)c1S(=O)(=O)c1ccccc1,84%
